# TCR activator – activates T cell receptor signaling; primary human leukocytes, anti-CD3, IL-2 HTRF, 48 h; Potency, µM (top dose mostly 9.22 µM), inactives show top-dose activation of IL-2 secretion, hits mostly activators; 330,000 tested, under 10 active; AID 504894; further: % of control where 0% means no effect
#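 Primary human leukocytes receive a-CD3 beads and test compound and are incubated 48 hr. Secreted IL-2 is then assayed by HTRF, measuring 665nm acceptor emission after 320nm excitation of the europium donor.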
# ClpP mod – qHTS Assay for Activators of ClpP. ATP-dependent Clp protease proteolytic subunit (Bacillus subtilis (strain 168)), P80244. purified B. subtilis ClpP, FRET peptide cleavage, 20 min. Potency, µM (doses to about 57.5 µM), for inactives: at the highest dose activity change, negative = active. 1.9% of 340,000 active; active means well fitted falling curve with a large enough effect; inconclusive means small, poorly fitted or top-dose-only effect; inactive means no such curve, though single readings can be large or run the other way; further: potency means the concentration at half of the fitted maximal effect; the source files actives as falling curves though it sought activators and does not explain the sign; nearly all actives have a fitted effect of over 65% in size
#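 Buffer: 100 mM Tris/HCl pH8, 100 mM KCl, 0.05% low protease BSA, 2.5% glycerol, 0.01% Tween-20. ClpP 10 microg/mL final; 20 min RT; delta FRET normalized to ADEP and DMSO controls.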
# Sfp PPTase inh – blocks B. subtilis Sfp PPTase activity | Biochemical Sfp PPTase activity, qHTS | Potency, µM, for inactives: largest response in the series, negative = inhibition, actives largely listed as inhibitors | 3.5% of 310,000 active;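 further: the enzyme is Sfp with the accession as filed and its product quenches rhodamine fluorescence; potency means the concentration at half of the fitted maximal effect; 0% = enzyme reaction without inhibitor and -100% = no enzyme wells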
#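 Fluorescence-quenching assay: 15 nM Sfp-PPTase preincubated 15 min at room temperature with compound, then 5 uM rhodamine-CoA and 12.5 uM BHQ-2-labelled YbbR peptide added. Fluorescence (ex 525/em 598 nm) read at start and after 30 min; difference gives rate.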
# uPA surface inh – inhibitors of cell surface uPA generation. cell surface uPA generation assay, qHTS. Potency, µM (doses to about 38.3 µM), without a hit: at the top dose activity change, negative = inhibition, actives largely listed as inhibitors. 0.31% of 330,000 active; active means well fitted inhibition curve with a large enough effect; inconclusive means small, poorly fitted or top-dose-only effect; inactive means no such curve, though single readings can be large or run the other way; tested in mouse RAW 264.7 cells; further: potency means the concentration at half of the fitted maximal effect; on the % scale 0 is the no-effect control and ±100 the full control effect; nearly all actives have a fitted effect of over 55% in size
# * hit, by the source's call; u = inconclusive; x = not tested or not shown; [ ] = dose if it differs, or a comment. Only some compounds are listed: those with a hit (about 4.2% of all), similar ones and a draw of the others. Unless noted, the call rests on the fitted dose curve; in most records, active means well fitted curve in the direction sought with a large enough effect; inconclusive means small, poorly fitted or top-dose-only effect, or another doubt; inactive means no such curve, though single readings can be large; an effect the other way counts as inactive or inconclusive.
SMILES,TCR activator,ClpP mod,Sfp PPTase inh,uPA surface inh
COc1ccc(Nc2nc(N)nc(CCl)n2)cc1,3%,-6%,15%,2.5µM*
CN1/C(=C\C=C\C2=[N+](C)c3ccc4ccccc4c3C2(C)C)C(C)(C)c2ccccc21,x,x,16µM*,x
CCc1ccc(N2C(=O)NC(=O)/C(=C\c3cc(C)n(-c4cc(C(=O)O)cc(C(=O)O)c4)c3C)C2=O)cc1,1%,x,-7%,-3%
CO[C@H]1[C@@H](O)CC(OC2[C@@H](O)CC(OC3[C@@H](O)C[C@H](OC4CC[C@@]5(C)C(CCC6C5CC(O)[C@]5(C)[C@H](C7=CC(=O)OC7)CCC65O)C4)O[C@@H]3C)O[C@@H]2C)O[C@@H]1C (stereo partly specified),x,x,-7%,x
N#Cc1c(/N=C/c2c(O)n(Cc3ccco3)c(=O)[nH]c2=O)sc2c1CCCC2,7%,-3%,79µM*,-1%
C=CCN1C(=O)NC(=O)/C(=C/c2ccc(OC)c(CSc3ccccn3)c2)C1=O,4%,2%,56µM*,2%
CN(C)c1ccc(/C=C2\C(=O)NC(=O)N(Cc3ccc(F)cc3)C2=O)cc1,1%,x,-18%,0%
CN1C(=O)/C(=C/C=C/c2ccco2)C(=O)NC1=S,0%,0%,13µM*,-1%
Cc1cccc(CN2CCc3nc(N4CCN(c5ccccn5)CC4)ncc3C2)c1,x,55%,x,x
Cc1ccc(/C=C2\C(=O)NC(=O)N(CCc3ccc(F)cc3)C2=O)o1,0%[46.1 µM],0%,40µM*,-30%
Cc1c(O)c(=O)ccn1C,-11%,3%,56µM*,10%
COC(=O)c1[nH]c2ccc(C)cc2c1NC(=O)Oc1ccccc1,3%,35µM*,-2%,-6%
Cc1ccc(N2C(=O)NC(=O)/C(=C\C=C\c3ccco3)C2=O)cc1C,7%[46.1 µM],-1%,-71%,-8%
Oc1ccc2c3c1O[C@H]1c4c(c5ccccc5n4Cc4ccccc4)C[C@]4(O)[C@H](C2)N(CC2CC2)CC[C@@]314,x,x,-10%,x
Cc1ccc2c(c1)[C@@H]1CN(C)CC[C@H]1N2,x,x,23%,x
COc1ccc(C2=NCC(=O)N(CC(=O)NCc3ccco3)c3sc4c(c32)CCCC4)cc1OC,-1%,0%,50µM*,6%
Cc1ccccc1-n1c(O)c(/C=N/Nc2nc3c(c(=O)n(C)c(=O)n3C)n2C)c(=O)[nH]c1=S,3%[46.1 µM],-6%,50µM*,2%
O=c1[nH]c(=S)n(Cc2ccco2)c(O)c1C=NCc1cccs1,6%,-2%,-1%,-4%
O=C1Nc2cc(C(=O)N3CCC4(CC3)OCCO4)ccc2NC1CSCc1cccc(F)c1 (stereo unspecified),x,x,50µM*,x
CCOC(=O)c1c(N)n(CCCOC(=O)c2ccco2)c2nc3ccccc3nc12,10%,u,7%,-11%
CC(=O)C(O)C(c1ccccc1)c1c(O)c2ccccc2oc1=O (stereo unspecified),x,x,9%,x
CCC(CO)NC(=O)C1C=C2c3cccc4[nH]cc(c34)CC2N(C)C1 (stereo unspecified),-6%,4%,-18%,0%
CC(=O)Nc1ccc(C=C2C(=O)NC(=O)NC2=O)cc1,5%,-4%,x,-9%
O=C1NC(=O)N(Cc2ccc(F)cc2)C(=O)/C1=C\c1ccoc1,-2%,x,-28%,3%
NC(=O)[C@@H]1CCCN1C(=O)[C@H](Cc1ccccc1)NC(=O)[C@@H]1CCCN1C(=O)[C@@H](N)Cc1ccc(O)cc1,x,x,6%,x
SMILES,TCR activator,ClpP mod,Sfp PPTase inh,uPA surface inh
CN1C(=O)/C(=C/c2ccc(Cl)s2)C(=O)NC1=S,4%,x,13µM*,0%
CCOc1cc(/C=C2\C(=O)NC(=O)N(CCc3ccc(F)cc3)C2=O)ccc1O,1%,-1%,71µM*,21%
CCC(C=C[C@@H]1OC(=O)C=C[C@H]1C)=C[C@H](C)CC=CC(C)=C[C@@H](C)C(=O)[C@@H](C)[C@H](O)[C@@H](C)CC(C)=CC(=O)O,x,x,0.71µM*,x
S=c1[nH]nc(-c2ccn[nH]2)n1-c1ccccc1Cl,-10%,-5%,56µM*,16%
CCCCC[C@@H](/C=C/C1C(=O)C=C[C@H]1C/C=C\CCCC(=O)O)OC(C)=O (stereo partly specified),-5%,-1%,x,u
COC(=O)/C=C/C(=O)N[C@@H]1CC[C@@]2(O)[C@H]3Cc4ccc(O)c5c4[C@@]2(CCN3CC2CC2)[C@H]1O5,x,x,-3%,x
Cc1ccc2c(c1)CC1(CN2C)C(=O)NC(=O)N(CCC2=CCCCC2)C1=O (stereo unspecified),0%,16µM*,-21%,3%
C=CCN1C(=O)NC(=O)/C(=C/C=C/c2ccccc2)C1=O,-4%,0%,28µM*,0%
CC(C)CN(CC(C)C)c1ccc(C=C2C(=O)NC(=S)NC2=O)cc1[N+](=O)[O-],6%,3%,20µM*,-5%
COc1ccc(C(=O)c2sc3nc(C)cc(-c4cccs4)c3c2N)cc1OC,u,-1%,-28%,1%
COCCOC(=O)c1c(N)n(Cc2ccco2)c2nc3ccccc3nc12,1%,8%,56µM*,4%
CCCCCOc1c(OC)ccc2cc(C(=O)NCc3ccc4c(c3)OCO4)c(=O)[nH]c12,x,x,-7%,x
C=CCN1C(=O)NC(=O)/C(=C/c2ccc(OC)c(COc3ccc(NC(C)=O)cc3)c2)C1=O,-2%,x,45µM*,-4%
CC[C@]12C=CCN3CC[C@@]4(c5ccc(OC)cc5N(C)[C@H]4[C@@](O)(C(=O)OC)[C@@H]1OC(C)=O)C32 (stereo partly specified),x,x,-6%,x
Cc1ccsc1/C=C1\C(=O)NC(=S)N(C)C1=O,1%,1%,20µM*,-24%
COc1ccc(Cc2c(O)[nH]c(=S)[nH]c2=O)cc1,5%,x,56µM*,4%
O=C(CN1CCOCC1)c1ccc2cc[nH]c2c1,-1%[46.1 µM],-1%,50µM*,-7%
CC(=O)CC(c1ccccc1)c1c(O)c2cccc(O)c2oc1=O (stereo unspecified),x,x,-8%,x
c1cnc(N2CC3(CCNCC3)C2)nc1,x,x,-3%,x
COc1cccc(CNC(=O)CSc2ccc(-c3ccco3)nn2)c1,0%,2%,22µM*,-1%
CCCCOCN(C(=O)CCl)c1c(CC)cccc1CC,x,x,0%,x
O=C1CC2OCC=C3CN4CC[C@]56c7ccccc7N1[C@H]5[C@H]2C3C[C@H]46 (stereo partly specified),x,x,5%,x
